For the first assay, the target named is IPO9. Briefly: pooled miR-30 sensor sort-seq; sequence = guide strand. Particulars: shRNA.
As to TATTGTTTCAAGATGACTGATG, the sensor-assay potency score (higher = more potent) is -0.429.
The same measure, in the same setting: then TTGTATTTCGTACTACTGTTGT, with -0.494.
On the same count and under the same terms, the figure for TTTGTATTTCGTACTACTGTTG is -0.688; for TTACAGAGTGCCACAGAGCTGA it is -0.313; for TTCTAGCTGAGTGTGCACCAGA it is -0.519.
For the sequence TTGCTTTCCATGCTTGCTGTGA, the sensor-assay potency score (higher = more potent) is -0.476.
For TTATCGATTCTCTCAACCCATT, the sensor-assay potency score (higher = more potent) is -1.16.
On to TATAGGAGAATGTATCATCATC, for which the sensor-assay potency score (higher = more potent) was -0.789.
For TAATCTGTTCTTCAGCAGCCGC, the sensor-assay potency score (higher = more potent) is -1.2.
In the case of TTTTTGGCTGACTTAGAGCGGG, the sensor-assay potency score (higher = more potent) was -0.902.
In the case of TTTGCTTATCGATTCTCTCAAC, the sensor-assay potency score (higher = more potent) was -1.05.

The target in the next assay is IQCF1. Described as above. To be noted: shRNA.
Regarding TTGGCTGTGACTCTGTACTGGC, the sensor-assay potency score (higher = more potent) is -0.0836.
TTGTCCACTGTCTGTGTCTCAA: the sensor-assay potency score (higher = more potent) is -0.831.
With TTTGAGGGTTCCTTCGTCTTTT, the sensor-assay potency score (higher = more potent) was -0.864.
On the same count and under the same terms, then TAGCCTCTGCCTTTGACTCTGC, with -0.296.
In turn, ATCTTTGTCAGAGAGCTTCTTT yielded a sensor-assay potency score (higher = more potent) of 0.163.
In the case of TTCTTCAGAATCTTGGACAGTA, the sensor-assay potency score (higher = more potent) was 0.482.
For the sequence TTGATCTTGGTGGCTACCGTAT, the sensor-assay potency score (higher = more potent) is -0.916.
In the case of TTTCTCATTGGCATTGTCCACT, the sensor-assay potency score (higher = more potent) is -0.377.
As to TTGAGCACCTGGCAATAGCGTC, the sensor-assay potency score (higher = more potent) is -1.02.
TACCGTATCTTTGTCAGAGAGC: the sensor-assay potency score (higher = more potent) was -0.874.
ATACACTCTGTCACAATGCAAG: the sensor-assay potency score (higher = more potent) is -1.11.
For TGGAGTTTTAGCCTCTGCCTTT, the sensor-assay potency score (higher = more potent) was -0.954.

For another assay, the target named is IQCJ. The assay is described as above. Particulars: shRNA.
On to TAGAGAAGAATCACCTTCCTTC, for which the sensor-assay potency score (higher = more potent) turned out to be 0.583.
As for ATATTTTCCATCATTAACTTGT, the sensor-assay potency score (higher = more potent) is 0.105.
Take TCTCTGAGGAGACAGAGGGTGG: the sensor-assay potency score (higher = more potent) was -1.51.
For the sequence TCGCTGAATGATTTTCACCTTT, the sensor-assay potency score (higher = more potent) is -0.759.
With TTTTCCATCATTAACTTGTTCT, the sensor-assay potency score (higher = more potent) is -0.253.
Sequence TTGAGAGTATGTATGAACCCAG came in with a sensor-assay potency score (higher = more potent) of 0.0169.
With TTCCATCATTAACTTGTTCTAG, the sensor-assay potency score (higher = more potent) is -0.41.
With TCCATCATTAACTTGTTCTAGA, the sensor-assay potency score (higher = more potent) was -0.697.
On the same count and under the same terms, then TTCTCTGAGGAGACAGAGGGTG, with -0.857; and TAGAGGATTCTGCAATCTTTTC, with -1.5.
For TCGGAGAAGGTGTTCATGCTGA, the sensor-assay potency score (higher = more potent) was -0.401.

Another assay deals with IREB2. The assay is described as above. Particulars: shRNA.
Take TTCGAAACAATTTCACAGCTTT: the sensor-assay potency score (higher = more potent) was 1.18.
Consider TTTTCTTCAAAAACCACTCTTG, for which the sensor-assay potency score (higher = more potent) was -0.106.
Consider TTTAGATACATCGAAGAACTTC, for which the sensor-assay potency score (higher = more potent) was -0.321.
The sequence TCAACTGTAAGATCTGTCGGAC registered a sensor-assay potency score (higher = more potent) of 0.203.
As to TAAAATTCCACAGGTAACCAAA, the sensor-assay potency score (higher = more potent) was -1.05.
For the sequence TATTGTAGTTCGATCAACTATA, the sensor-assay potency score (higher = more potent) was -0.8.
Note: reference of the scale not given here.
